Data taken from PubChem BioAssay (NCI).
Compounds without any hit were thinned out: in the full panel of roughly 83,000, 20% have a hit.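 Treatment: one concentration, 48 hours, 96-well format. Scoring: percent growth, with anything below 10 considered active.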 A number with no mark means an inactive call.

tested on: EKVX NSCLC; assay: NCI-60 one-dose screen, 48 h (100 = growth as untreated, 0 = no growth, -100 = all killed); conditions: 10 µM unless noted
Description: Growth inhibition of the EKVX human Non-Small Cell Lung tumor cell line is measured as a screen for anti-cancer activity. Cells are grown in 96 well plates and exposed to the test compound for 48 hours. Compounds are tested at a single concentration, which is 10^-5 M for most compounds. The reported endpoint is percent growth (GI% or GIPRCNT), where numbers from 0 - 100% represent growth inhibition, and numbers from -100% - 0 represent cell death. For example, a value of 40 represents 60% growth inhibition. A value of 0 means no net growth occurred over the course of the experiment. A value of -40 indicates 40% of cells at the beginning of the experiment died by the end of the experiment. A value of -100 means all cells are dead at the end of the experiment.
NCI-60 Human Tumor Cell Lines Screen was performed using the standard one-dose NCI protocol, which is described in more detail at https://dtp.cancer.gov/discovery_development/nci-60/default.htm.
Compounds with GIPRCNT values below 10 were considered active. Activity score was based on GIPRCNT using the following formula: […]
Score is 0 for GIPRCNT values of 100 or above, 50 for GIPRCNT values of 0, and 100 for GIPRCNT values of -100.

Structure (SMILES) | growth [%]
COc1ccc(NC(=O)CSc2nc(C)c(C(C)=O)n2-c2ccc([N+](=O)[O-])cc2)cc1 | 88.1
CCCCCCCCCCCC(c1ccccc1)[N+](C)(C)C (stereo not given) | 42.7
CC1=C(SCCC(=O)OC(C[Se]C2=C(C)C(=O)c3ccccc3C2=O)C(=O)NCCCCCC(=O)OCc2ccccc2)C(=O)c2ccccc2C1=O (stereo not given) | 55.8
NC(=S)Nc1cccc(O)c1 | 93
COc1cc(C2CC(=O)Nc3c2c(C)nn3-c2nc3ccccc3[nH]2)c(OC)c2c1OCO2 (stereo not given) | 71.7
O=C1c2cccc(NCCN=Cc3cc([N+](=O)[O-])ccc3O)c2C(=O)c2c(NCCN=Cc3cc([N+](=O)[O-])ccc3O)cccc21 | 87.5
CC(CN1CCCCC1)C(=O)c1ccccc1 (stereo not given) | 104
NS(=O)(=O)c1cnccc1Sc1ccncc1S(N)(=O)=O | 96.9
O=C(/C=C/c1c(Cl)nc2sccn12)c1ccc(F)c(F)c1 | 74
COC(=O)CCC1=C(C)C2=NC1=CC1=NC(=CC3=NC(=Cc4[nH]c(/c(=C(/C)O)c4C)=C2)C(C(C)=O)=C3C)C(C)=C1CCC(=O)OC | 99.7
Clc1cc(Cl)cc(Nc2ccc3cc(OCCCN4CCOCC4)ccc3n2)c1 | 69.3
CC1SC(c2ccc(OCc3ccccc3)cc2)N(NC(=O)C(O)(c2ccccc2)c2ccccc2)C1=O (stereo not given) | 47
O=C(NC(Cc1nnc2n(Cc3ccccc3)c(=O)c3c4c(sc3n12)CCCC4)c1ccc(Cl)cc1)c1ccccc1 (stereo not given) | 94.6
O=C(Nc1ccc(-n2cc(-c3ccncc3)c(-c3ccc(Cl)c(O)c3)n2)cc1)N1CCOCC1 | 102
CNS(=O)(=O)c1n[nH]nc1-c1cc(C(C)(C)C)c(O)c(C(C)(C)C)c1 | 89.8
COc1ccc(C2c3ccc4ccccc4c3Oc3nc(C)[nH]c(=O)c32)cc1 (stereo not given) | 103
CC/C=C\C[C@H](O)C/C=C1/C(=O)C=C[C@@H]1C/C=C\CCCCO | 69.3
O=c1[nH][n+](-c2ccc(Cl)cc2)no1 | 60.6
COc1cccc(-c2nc3sccn3c2-c2ccnc(NCCNS(=O)(=O)c3ccc(C(F)(F)F)cc3)c2)c1 | 40.4
O=C(Nc1cccc(C(F)(F)F)c1)Nc1cccc(C(F)(F)F)c1 | 13.8

Structure (SMILES) | growth [%]
Cc1nc2ccccc2n1CC1NC(=O)NC1=O (stereo not given) | 97.9
CC1(C)CC(=O)C2=C(C1)N(c1ccc(OC(F)(F)F)cc1)C(N)=C(C#N)C2c1ccc(Cl)cc1 (stereo not given) | 84.6
O=c1[nH]c2ccccc2n1C1CCN(CCOc2ccccc2)CC1 | 99.7
O=C1NC(=Nc2ccc(Cl)cc2)S/C1=C\c1cn(-c2ccccc2)nc1-c1ccccc1 | 85.3
COc1ccc(CN2C(=O)C(Cl)=C(Nc3cccc(C(F)(F)F)c3)C2=O)cc1 | 63.4
Cc1cccc(NC(=O)N/C(N)=N/c2nc(C)c(C)s2)c1 | 55.8
CC(C)(C)c1ccc(/C=C/C(=O)Nc2ccc(O)cc2)cc1 | 89.2
COc1ccc(N=C(c2ccccc2)C2C(=O)c3ccccc3C2=O)cc1 | 104
C=CC(=O)Nc1cccc(Oc2nccc(Nc3nnc(C4CC4)s3)n2)c1 | 104
C=C(C)[C@@H]1CC[C@]2(C(=O)NC3CCCCC3)CC[C@]3(C)[C@H](CC[C@@H]4[C@@]5(C)CCCNC(C)(C)[C@@H]5CC[C@]43C)[C@@H]12 | 77.6
O=c1c2c3c(sc2n2c(-c4cc(-c5ccccc5)nn4-c4ccccc4)nnc2n1Cc1ccccc1)CCCC3 | 101
CC1CC(C(C)(C)C)C(=O)C(C(C)(C)C)C1 (stereo not given) | 101
c1ccc2c(c1)nc(CN1CCOCC1)n1cc(N3CCCC3)nc21 | 87.2
COc1ccc(-c2ccc3c(c2)sc2nc(-c4ccc(F)cc4)cn23)cc1 | 82.6
CC(C)CCC[C@@H](C)[C@H]1CC[C@H]2[C@@H](Nc3ccc(O)cc3)CCC[C@]12C | 109
CC1O[C@@H](OC2[C@H](OC(=O)/C=C/c3ccc(O)c(O)c3)C(COC3O[C@H](C)C(O)C(O)[C@@H]3O)O[C@@H](OCCc3ccc(O)c(O)c3)[C@H]2O)[C@@H](O)C(O)[C@H]1O (stereo not given in full) | 91.2
CCOC(=O)c1c2ncccc2n2c(=O)n(-c3ccccc3C)nnc12 | 74
O=c1c2c3c(sc2n2c(-c4cn(-c5ccccc5)nc4-c4ccc(Cl)cc4)nnc2n1Cc1ccccc1)CCCC3 | 87.1
CC1(C)OC2C(CO[Si](C)(C)C(C)(C)C)OC(n3c(I)c(C#C[Si](C)(C)C)c(=O)[nH]c3=O)C2O1 (stereo not given) | 109
CCOC(=O)c1c(-c2ccc(Cl)cc2)c(C#N)c(=O)n(-c2ccccc2CC)c1N | 90.6
